Source: PubChem BioAssay (Tox21)
Values joined by “and” are separate entries in the source; they are usually repeats but may differ in a detail not shown here. Identical values can stand only once. Records with an inconclusive call do not appear. Active and inactive are the calls of the source. Calls follow the shape of the dose curve; as a rule, active = well fitted curve in the direction sought with a large enough effect in the repeat runs; inconclusive = weak or mixed curves; inactive = no such curve, though single readings can be large; an effect the other way counts as inactive or inconclusive.

Key:
[1] = A CellTox Green Cytotoxicity Assay to monitor cytotoxicity in HEK293 cells - 40 hour (AID 1224871); also: nearly all actives have a fitted effect of over 45% in size
Procedure, shortened: (§1)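 Seeding of HEK293 cells together with cytotoxicity dye preceded a 5 h incubation at 37 C/5% CO2. Test compounds in DMSO were then added and fluorescence monitored across 40 h.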

[2] = qHTS RealTime-Glo MT Cell Viability Assay in HEK293 cells - 16 hour (AID 1224872); also: top concentration of the series differs between compounds; nearly all actives have a fitted effect of over 50% in size
Procedure, shortened: (§2)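 Viability tracked continuously by luminescence as live cells reduce a prosubstrate for NanoLuc; HEK293 cells preincubated 5 h, compound-treated at 37 C, and read at 0, 8, 16, 24, 32 and 40 h.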

[3] = qHTS RealTime-Glo MT Cell Viability Assay in HepG2 cells - 8 hour (AID 1224873); also: nearly all actives have a fitted effect of over 55% in size
Procedure, shortened: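 HepG2 cells mixed with RealTime-Glo MT reagents (NanoLuc plus cell-permeant prosubstrate) were seeded at 600 cells/well, incubated 5 h at 37 C/5% CO2, then pinned with compounds in DMSO; nonlytic luminescence tracked viability during 40 h treatment.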

[4] = qHTS RealTime-Glo MT Cell Viability Assay in HEK293 cells - 40 hour (AID 1224874); conditions: RealTime-Glo luminescence; max response: active compounds read low; also: nearly all actives have a fitted effect of over 50% in size
Procedure, shortened: (§3)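 Tox21 screen in HEK293 using RealTime-Glo MT chemistry, with cells and reagent co-dispensed. Luminescence proportional to viable cell number was captured at intervals during 40 h compound exposure at 37 C.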

[5] = A CellTox Green Cytotoxicity Assay to monitor cytotoxicity in HEK293 cells - 24 hour (AID 1224875); also: series mostly up to about 77 µM; nearly all actives have a fitted effect of over 45% in size
Procedure, shortened: as §1

[6] = A CellTox Green Cytotoxicity Assay to monitor cytotoxicity in HepG2 cells - 16 hour (AID 1224876); also: nearly all actives have a fitted effect of over 45% in size
Procedure, shortened: (§4)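 Nonlytic assay: viable cells exclude the dye, so fluorescence scales with cell death. HepG2 at 600 cells/well, compounds added after 5 h, signal read across 40 h.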

[7] = qHTS RealTime-Glo MT Cell Viability Assay in HepG2 cells - 32 hour (AID 1224877); also: nearly all actives have a fitted effect of over 55% in size
Procedure, shortened: (§5)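 Viability was tracked continuously by NanoLuc luminescence from prosubstrate reduced by living HepG2 cells, at successive time points over 40 h of compound exposure. Cells with reagent were preincubated 5 h at 37 °C before compound addition.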

[8] = A CellTox Green Cytotoxicity Assay to monitor cytotoxicity in HepG2 cells - 24 hour (AID 1224878); also: nearly all actives have a fitted effect of over 45% in size
Procedure, shortened: as §4

[9] = A CellTox Green Cytotoxicity Assay to monitor cytotoxicity in HepG2 cells - 40 hour (AID 1224879); also: nearly all actives have a fitted effect of over 40% in size
Procedure, shortened: as §4

[10] = qHTS RealTime-Glo MT Cell Viability Assay in HEK293 cells - 0 hour (AID 1224880)
Procedure, shortened: as §3

[11] = A CellTox Green Cytotoxicity Assay to monitor cytotoxicity in HEK293 cells - 32 hour (AID 1224881); also: nearly all actives have a fitted effect of over 40% in size
Procedure, shortened: as §1

[12] = A CellTox Green Cytotoxicity Assay to monitor cytotoxicity in HepG2 cells - 0 hour (AID 1224882); also: nearly all actives have a fitted effect of over 35% in size
Procedure, shortened: as §4

[13] = A CellTox Green Cytotoxicity Assay to monitor cytotoxicity in HepG2 cells - 32 hour (AID 1224883); also: nearly all actives have a fitted effect of over 50% in size
Procedure, shortened: as §4

[14] = A CellTox Green Cytotoxicity Assay to monitor cytotoxicity in HEK293 cells - 8 hour (AID 1224884); also: nearly all actives have a fitted effect of over 35% in size
Procedure, shortened: as §1

[15] = qHTS RealTime-Glo MT Cell Viability Assay in HepG2 cells - 16 hour (AID 1224885); also: nearly all actives have a fitted effect of over 50% in size
Procedure, shortened: as §5

[16] = qHTS RealTime-Glo MT Cell Viability Assay in HEK293 cells - 24 hour (AID 1224886)
Procedure, shortened: as §2

[17] = qHTS RealTime-Glo MT Cell Viability Assay in HEK293 cells - 8 hour (AID 1224887)
Procedure, shortened: as §3

[18] = A CellTox Green Cytotoxicity Assay to monitor cytotoxicity in HEK293 cells - 16 hour (AID 1224888); also: nearly all actives have a fitted effect of over 35% in size
Procedure, shortened: as §1

[19] = qHTS RealTime-Glo MT Cell Viability Assay in HepG2 cells - 0 hour (AID 1224889); also: nearly all actives have a fitted effect of over 50% in size
Procedure, shortened: as §5

[20] = A CellTox Green Cytotoxicity Assay to monitor cytotoxicity in HepG2 cells - 8 hour (AID 1224890); also: nearly all actives have a fitted effect of over 45% in size
Procedure, shortened: as §4
% is scaled to controls: 0 for no effect and ±100 for the full control effect.

CCCN(CCC)C(=O)SCC
inactive: Potency [1] | Potency [2] | Potency [3] | max response [4] 1.3% and 0.597% | Potency [5] | Potency [6] | Potency [7] | Potency [8] | Potency [9] | Potency [10] | Potency [11] | Potency [12] | Potency [13] | Potency [14] | Potency [15] | Potency [16] | Potency [17] | Potency [18] | Potency [19] | Potency [20]

Cc1cc(C)cc(O)c1
inactive: Potency [1] | Potency [2] | Potency [3] | max response [4] 6.28% and 8.82% | Potency [5] | Potency [6] | Potency [7] | Potency [8] | Potency [9] | Potency [10] | Potency [11] | Potency [12] | Potency [13] | Potency [14] | Potency [15] | Potency [16] | Potency [17] | Potency [18] | Potency [19] | Potency [20]

NC1CCCCC1N (stereo not given)
inactive: Potency [1] | Potency [2] | Potency [3] | max response [4] -12.3% and -1.05% | Potency [5] | Potency [6] | Potency [7] | Potency [8] | Potency [9] | Potency [10] | Potency [11] | Potency [12] | Potency [13] | Potency [14] | Potency [15] | Potency [16] | Potency [17] | Potency [18] | Potency [19] | Potency [20]

NC(=O)NC(N)=O
inactive: Potency [1] | Potency [2] | Potency [3] | max response [4] 1.11% and 4.69% | Potency [5] | Potency [6] | Potency [7] | Potency [8] | Potency [9] | Potency [10] | Potency [11] | Potency [12] | Potency [13] | Potency [14] | Potency [15] | Potency [16] | Potency [17] | Potency [18] | Potency [19] | Potency [20]

CC(C=O)Cc1ccc(C(C)(C)C)cc1 (stereo not given)
inactive: Potency [1] | Potency [2] | Potency [3] | max response [4] 0.145% and -7.53% | Potency [5] | Potency [6] | Potency [7] | Potency [8] | Potency [9] | Potency [10] | Potency [11] | Potency [12] | Potency [13] | Potency [14] | Potency [15] | Potency [16] | Potency [17] | Potency [18] | Potency [19] | Potency [20]

O=C(c1ccccc1)c1ccc(O)c(O)c1O
inactive: Potency [1] | Potency [2] | Potency [3] | max response [4] -18.4% | Potency [5] | Potency [6] | Potency [7] | Potency [8] | Potency [9] | Potency [10] | Potency [11] | Potency [12] | Potency [13] | Potency [14] | Potency [15] | Potency [16] | Potency [17] | Potency [18] | Potency [19] | Potency [20]
